{"source": "PubChem BioAssay AID652058", "about": "(Broad Institute, 2013)", "note": "The whole screen tested about 1,200 compounds, of which about 870 (72%) were called active. About 3% were inconclusive and are not listed.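 How the source made its calls: active means every test run fits a falling curve whose half-maximal concentration is at most twice the top valid dose; inconclusive means runs disagree, or flat 30 to 70% inhibition, or poor fit; inactive means every run inactive: flat, rising or weaker potency.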 The set was probably picked from earlier hits. Not all results are given here. Results with a measured potency or affinity are listed apart.", "data": [{"assay": "ZM109 Env clade C HIV-1 fusion inhibitors, dose response, HeLa effector, CEM target cells, luciferase, cherry-pick (AID 652058)", "conditions": "HeLa Env/CEM cell fusion, 16-24 h; series mostly up to 35 µM", "values": [{"smiles": "Cc1cc(C)c(CN2CCN(C(=O)Cn3ccc(NC(=O)OCc4ccccc4)nc3=O)CC2)c(C)c1", "activity change, negative = inhibition": "inactive"}, {"smiles": "CC(c1nc2ccccc2c(=O)[nH]1)N(C)CCOc1ccc(Cl)cc1", "note": "(configuration not stated)", "activity change, negative = inhibition": "inactive"}, {"smiles": "CNC[C@@H]1Oc2ccc(NS(C)(=O)=O)cc2CC(=O)N([C@H](C)CO)C[C@H]1C", "activity change, negative = inhibition": "inactive"}, {"smiles": "COCC(=O)N(C)C[C@H]1Oc2ncc(Br)cc2C(=O)N([C@H](C)CO)C[C@H]1C", "activity change, negative = inhibition": "inactive"}, {"smiles": "C[C@H]1CN([C@@H](C)CO)C(=O)c2cccc(NC(=O)Nc3ccc(C(F)(F)F)cc3)c2O[C@H]1CN(C)S(=O)(=O)c1ccccc1", "activity change, negative = inhibition": "inactive"}, {"smiles": "O=C(c1cc(COc2cccc(C(F)(F)F)c2)on1)N1CCC(c2ccncc2)CC1", "activity change, negative = inhibition": "inactive"}, {"smiles": "Clc1ccc(-c2noc(CSc3nnc(-c4ccncc4)n3-c3ccccc3)n2)cc1", "activity change, negative = inhibition": "inactive"}, {"smiles": "CC1=C(C(=O)OCc2ccc3c(c2)OCO3)C(c2ccc(F)cc2)NC(=O)N1", "note": "(configuration not stated)", "activity change, negative = inhibition": "inactive"}, {"smiles": "Cc1nn(C)c(Cl)c1NC(=O)OCc1ccc(Cl)cc1Cl", "activity change, negative = inhibition": "inactive"}, {"smiles": "Cc1nn(C)cc1NC(=O)C[C@H]1CC[C@@H]2[C@@H](COc3ccc(NC(=O)C4CCC4)cc3C(=O)N2C)O1", "activity change, negative = inhibition": "inactive"}, {"smiles": "CCNC(=O)Nc1ccc2c(c1)C(=O)N(C)[C@@H]1CC[C@@H](CC(=O)NCC3CCCCC3)O[C@@H]1CO2", "activity change, negative = inhibition": "inactive"}, {"smiles": "CCNC(=O)C[C@@H]1CC[C@@H]2[C@@H](COc3ccc(NC(=O)Cc4cccs4)cc3C(=O)N2C)O1", "activity change, negative = inhibition": "inactive"}, {"smiles": "CCNC(=O)C[C@H]1CC[C@@H]2[C@@H](COc3ccc(NC(=O)Cc4cccs4)cc3C(=O)N2C)O1", "activity change, negative = inhibition": "inactive"}, {"smiles": "CN(C)CCCNC(=O)[C@H]1[C@H](CO)[C@H]2Cn3c(ccc(C4=CCCC4)c3=O)[C@H]2N1CCC(F)(F)F", "activity change, negative = inhibition": "inactive"}, {"smiles": "CNC[C@H]1Oc2c(NC(=O)Nc3ccc4c(c3)OCO4)cccc2C(=O)N([C@H](C)CO)C[C@@H]1C", "activity change, negative = inhibition": "inactive"}, {"smiles": "C[C@H](CO)N1C[C@H](C)[C@H](CN(C)Cc2ccccc2)Oc2c(NC(=O)Nc3ccc4c(c3)OCO4)cccc2C1=O", "activity change, negative = inhibition": "inactive"}, {"smiles": "C#CCn1c(=O)c2c(ncn2C)n(C)c1=O", "activity change, negative = inhibition": "inactive"}, {"smiles": "COc1cccc(CNC(=O)C[C@@H]2C=C[C@H](NC(=O)C3CCC3)[C@H](CO)O2)c1", "activity change, negative = inhibition": "inactive"}, {"smiles": "Cc1ccc(-c2ccc3c(c2)O[C@H](CN(C)Cc2cccnc2)[C@@H](C)CN([C@H](C)CO)S3(=O)=O)cc1", "activity change, negative = inhibition": "inactive"}, {"smiles": "Cc1ccc(-c2ccc3c(c2)O[C@@H](CN(C)Cc2cccnc2)[C@H](C)CN([C@H](C)CO)S3(=O)=O)cc1", "activity change, negative = inhibition": "inactive"}, {"smiles": "N#Cc1ccc(CN2CCN(C(=O)CNC(=O)Cc3cccc4ccccc34)CC2)cc1", "activity change, negative = inhibition": "inactive"}, {"smiles": "Cc1cc(C)c(CN2CCN(C(=O)Cn3cnc4c(NCc5ccccc5)ncnc43)CC2)c(C)c1", "activity change, negative = inhibition": "inactive"}]}]}
